High-throughput results: PubChem, several laboratories
An excerpt weighted towards active compounds, which were near 3.7% of everything screened.
V-ATPase pHluor: yeast V-ATPase proton transport regulation by pHLuorin; S. cerevisiae, pHLuorin cytosolic pH fluorescence; response, % at 10 µM; actives 0.37% (n = 350,000); AID 504577; in the data active = response mostly above about 7.3%, no sharp cut-off; inactive = mostly below about 5.4%; note: actives read high
PfHsp90 set2: reduces growth (ATP signal) of yeast expressing P. falciparum Hsp90; actives 0.32% (n = 310,000); AID 504621; S. cerevisiae expressing PfHsp90, BacTiter-Glo ATP, 48 h; yeast lacking PDR1 and PDR3 efflux regulators; inhibition, % at 9.4 µM;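 active = every replicate shows inhibition above about 80%, whatever the replicate mean, limit read from the data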
TIM10 inh: inhibits growth of TIM10 yeast strain. S. cerevisiae TIM10 strain growth, BacTiter-Glo luminescence, 24 h. inhibition, % at 10 µM. actives 1.4% (n = 330,000). AID 463195;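 active = inhibition of 40% or more at the single tested concentration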;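 note: wild-type TIM10 isogenic control strain grown at permissive 25 °C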
tim23-1 inh: growth inhibitors of tim23-1 mutant yeast; inhibition, % at 20 µM; AID 463212; S. cerevisiae tim23-1 growth, BacTiter-Glo luminescence, 24 h; actives 1.3% (n = 330,000);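 active = growth inhibition of the mutant yeast at or above 50%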;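 note: temperature-sensitive mutant grown at 25 °C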
tim10-1 inh: inhibits growth of tim10-1 mutant yeast | S. cerevisiae tim10-1 ts strain growth, BacTiter-Glo, 24 h | inhibition, % at 20 µM | actives 2.2% (n = 330,000);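 active = inhibition of at least 40%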;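 note: mutant grown at 25 °C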
tim10-1 confirm: confirmation of tim10-1 mutant yeast growth inhibitors | actives 56% (n = 7,400) | AID 463213 | S. cerevisiae tim10-1 ts strain growth, BacTiter-Glo, 24 h | inhibition, % at 20 µM | shares compounds with tim10-1 inh;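 active = inhibition of yeast growth at or above a set limit in either of two repeat tests at 20 µM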;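 note: tim10-1 mutant grown at permissive 25 °C to find synthetic lethal compounds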
TIM10 conf: confirmation of TIM10 yeast growth inhibitors. shares compounds with TIM10 inh. S. cerevisiae tim10 strain growth, BacTiter-Glo luminescence, 24 h. inhibition, % at 10 µM. actives 63% (n = 4,600);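 active = inhibition of yeast growth at or above a set limit in either of two replicates at 10 µM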; note: this counterscreen used the strain with wild-type TIM10
tim23-1 conf: confirmation of tim23-1 mutant yeast growth inhibitors; actives 83% (n = 4,400); S. cerevisiae tim23-1 growth, BacTiter-Glo luminescence, 24 h; inhibition, % at 20 µM; AID 463218; shares compounds with tim23-1 inh;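 active = inhibition above about 39% in either of two replicate wells at 20 µM, limit read from the data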;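 note: temperature-sensitive tim23-1 mutant grown at 25 °C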
Hits are given with their value; – = inactive; · = no result given.

SMILES	V-ATPase pHluor	PfHsp90 set2	TIM10 inh	tim23-1 inh	tim10-1 inh	tim10-1 confirm	TIM10 conf	tim23-1 conf
Cc1ccc2cc(/C=C/C(=O)c3ccco3)c(Cl)nc2c1	–	·	61	80	54	54	61	65
Cc1ccccc1OCCC(=O)N(CC(C)C)c1c(N)n(Cc2ccccc2)c(=O)[nH]c1=O	–	–	–	–	–	·	·	·
Cc1ccc(C(=O)ON=C2CCN(c3ccc([N+](=O)[O-])cc3)CC2)cc1	–	–	61	–	53	49	63	·
O=C(COC(=O)c1ccc([N+](=O)[O-])s1)c1ccc[nH]1	39	–	79	64	63	71	84	58
O=C(COC(=O)C1CCCC1)NCc1ccc(Cl)cc1	–	–	–	–	–	·	·	·
CC(=O)O/N=C(/c1nonc1N)N1CCN(c2ccc([N+](=O)[O-])cc2Cl)CC1	–	–	75	63	62	67	85	75
CCOc1ccc(NC(=O)CN2C(=O)NC(CCc3ccccc3)C2=O)cc1OCC (configuration not stated)	–	–	–	–	–	·	·	·
Cc1c(/C=C/C(=O)c2ccc(Cl)s2)cnn1C	–	·	48	58	45	36	37	47
OCC[C@@H]1C[C@H](O)[C@@H](O)[C@@]2(OCc3cc(C(F)(F)F)ccc32)O1	–	·	·	·	·	·	·	·
Cc1noc(/C=C/N(C)C)c1S(=O)(=O)N1CCN(c2ccc(F)cc2)CC1	–	–	–	–	–	·	·	·
Cc1cc(C(C#N)c2ccc(Cl)cc2)c(Cl)cc1NC(=O)c1cc(I)cc(I)c1O (configuration not stated)	–	–	–	70	43	45	·	61
Oc1ccc(-c2cc(-c3ccc(O)cc3)nc(-c3ccccc3)n2)cc1	–	–	67	61	–	·	63	61
COc1ccccc1C(CC(=O)O)c1ccc2c(c1)OCO2 (configuration not stated)	–	–	–	–	–	·	·	·
O=C(C1CCN(S(=O)(=O)c2cccc3nsnc23)CC1)N1CCc2ccccc21	–	–	–	–	–	·	·	·
COc1ccc(-c2sc3ccc(-c4ccc5c(c4)OCO5)cc3c2-c2ccc(OC)nc2)cc1	–	·	–	–	–	·	·	·
O=C(ONC1=NCCCCC1)c1ccc([N+](=O)[O-])cc1	–	–	83	86	52	34	84	66
CC(=O)N(C(C)=O)c1ncnc2c1c(-c1ccc(Cl)cc1)nn2C(C)(C)C	–	–	–	–	–	·	·	·
O=C(Cn1ccccc1=S)c1ccc(Cl)c(Cl)c1	–	·	–	–	–	·	·	·
CCOC(=O)C(=Cc1ccc(Br)cc1)C(=O)OCC	–	–	·	·	·	·	·	·
N#CC(C#N)=c1ccc2c(c1)N1C3=C(CCCC3)CC3CCCCC31N=2 (configuration not stated)	–	·	–	51	44	–	·	–
COc1ccc(-n2ncc(Cl)c(Cl)c2=O)cc1	·	·	–	–	–	·	·	·
Cc1ccc(-c2c(C#N)c(N)n3c(nc4ccccc43)c2C#N)cc1	–	·	–	–	–	·	·	·
O=C(CSc1nc(C2CC2)nc2ccccc12)NCc1ccc2c(c1)OCO2	·	·	–	–	–	·	·	·
C/C(=N\OC(=O)Nc1ccc(Cl)cc1)c1ccc(F)c(F)c1	–	–	–	57	51	54	·	59
Cc1ccn2cc(C(=O)Nc3ccc4c(c3)OCCO4)nc2c1	–	–	44	50	–	·	–	49
SMILES	V-ATPase pHluor	PfHsp90 set2	TIM10 inh	tim23-1 inh	tim10-1 inh	tim10-1 confirm	TIM10 conf	tim23-1 conf
Cc1cccc(/C(N)=N/OC(=O)CCc2ccccc2)c1	–	–	53	63	59	52	46	46
Cc1cc(C(=O)CCC(=O)NCC2COc3ccccc3O2)c(C)s1 (configuration not stated)	–	–	–	–	–	·	·	·
CC(=O)OC1CC(C)N(C(=O)c2ccccc2)c2ccc(C)cc21 (configuration not stated)	–	·	–	–	–	·	·	·
C=CCn1c(=O)/c(=C/c2ccc(Cl)cc2)s/c1=C(/C#N)c1nnc2n1CCCCC2	–	–	49	63	57	33	44	58
O=C(Oc1ccccc1C(=O)Nc1ccccc1)c1ccc(Br)c([N+](=O)[O-])c1	–	–	52	61	47	51	35	74
CCN(CC(=O)Nc1c(F)cccc1F)C(=O)c1nc2nc(C)cc(C)n2n1	–	–	–	–	–	·	·	·
COc1cc2c(cc1OC)/C(=C/c1ccc(Cl)cc1)C(=O)OC2	–	–	–	55	41	–	·	47
CC(Oc1ccc(Br)cc1)C(=O)Nc1nc(-c2ccccn2)cs1 (configuration not stated)	–	·	–	70	45	–	·	50
Cc1cc(C)c2sc(C)[n+](CCCS(=O)(=O)[O-])c2c1	–	–	–	–	–	·	·	·
Cc1cccn2c(=O)c(C=O)c(N3CCCCCC3)nc12	–	–	–	58	46	43	·	46
O=C(Nc1nc2c(ccc3ccccc32)s1)c1ccco1	–	–	66	57	51	52	62	75
O=c1c2cccc3c2c(nn1CN1CCOCC1)-c1ccccc1-3	–	–	41	–	53	–	52	·
Cc1ccc(NC(=O)COC(=O)/C=C/c2cccs2)cc1	–	–	–	–	–	·	·	·
O=C(c1ccc(NC(=S)NCc2ccco2)cc1)N1CCOCC1	–	–	–	–	–	·	·	·
O=C(NC(=S)Nc1ccccc1N1CCOCC1)c1cccs1	–	–	57	59	52	36	38	60
O=C(Nc1nc2c(s1)CCc1ccccc1-2)c1ccco1	–	–	41	58	55	49	47	61
Cc1ccc(NCCC(=O)c2cccc([N+](=O)[O-])c2)c(C)c1	–	–	–	–	–	·	·	·
CC/C(=N\NC(=S)Nc1ccc(OC)cc1)c1ccc(OC(F)F)cc1	–	–	–	53	54	46	·	43
CN1CCN(C(c2ccc(Cl)cc2)c2cc(Cl)c3cccnc3c2O)CC1 (configuration not stated)	–	106	–	59	40	–	·	71
CCOC(=O)C1=C(Cc2ccc(C)cc2)C(=O)c2ccccc2C1=O	·	·	57	61	62	68	67	60
Cc1ccc(Nc2nc(=O)c3cccnc3s2)c(Br)c1	–	–	–	51	47	36	·	50
Cc1cccc(N=Cc2cc(Br)cc(Cl)c2O)c1	–	–	–	73	50	–	·	84
OCC1CCCN(c2ncnc3scc(-c4ccccc4)c23)C1 (configuration not stated)	–	–	–	–	–	·	·	·
Cc1c(C(=S)Nc2ccccc2)cnn1-c1ccccc1	–	–	–	–	–	·	·	·
